Results reported in PMC12136788.
The full ranking holds about 5,800 sequences; the median of “enrichment r” is about 0.68, and the highest 2% start at about 11. The list is a sample of the results.

T1: UNK ZnF1-6 (called full-length) (human, UniProt Q9C0B0 30-357)
T1 sequence: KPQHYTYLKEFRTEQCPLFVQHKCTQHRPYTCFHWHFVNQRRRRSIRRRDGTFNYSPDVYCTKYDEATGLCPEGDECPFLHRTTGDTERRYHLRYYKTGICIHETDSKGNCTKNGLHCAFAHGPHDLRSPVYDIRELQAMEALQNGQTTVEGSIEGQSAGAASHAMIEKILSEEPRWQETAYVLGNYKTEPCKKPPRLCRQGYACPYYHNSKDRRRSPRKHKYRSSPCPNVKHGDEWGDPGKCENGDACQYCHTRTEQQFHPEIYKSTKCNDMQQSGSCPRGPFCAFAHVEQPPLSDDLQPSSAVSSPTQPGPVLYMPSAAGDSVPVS

B1: ENSG00000198589:be:win_3501|CDS|ENSG00000198589|bound_else_gene|NA|bound_elsewhere_windowed (ssRNA)
RNA: GGGAGUUCUACAGUCCGACGAUCUGAUACUGAAACUCAAGAUUCUAAAGAUUCUGGAAUUCAGACUAUGACAGCAUCAGGGUCUUCAGCUAUGUCACCAGAAACUACUGUUUCCCAAAUAGCUGUAGAAUCAGACCUUGGUCACAACAGAGGAUUGAGCAUCA
B2: chr5:136975339:136975545:-|3pUTR|ENSG00000152377|msi1|total|mutant (ssRNA)
RNA: GGGAGUUCUACAGUCCGACGAUCAGAGCCCAUCAAAUCCUGAGUGUCAGUUUGUUGUCCCUAUUGCCGAUGAAACCGUGAUGCCGCAAAAACCCCGUAAAUUCUGAAUGCUUUUCCACGCCGACUUAUCUGGAAUGUGAACACCAACAGAGGAUUGAGCAUCA
B3: chr3:124966548:124966651:-|3pUTR|ENSG00000173706|unk|total|mutant (ssRNA)
RNA: GGGAGUUCUACAGUCCGACGAUCAGGAAGAAUGCAAAGUUCAGUAUUUCAAUACUUUGUAUUUUACUUGAAAUUACCCUCCGCCGCAUCUUUUUUUUCCUGUCUGAAAGCUUUUGUGUGGAUGAGAAGGGACAUUUCAUUUCCCAACAGAGGAUUGAGCAUCA
B4: ENSG00000124766:be:win_801|CDS|ENSG00000124766|bound_else_gene|NA|bound_elsewhere_windowed (ssRNA)
RNA: GGGAGUUCUACAGUCCGACGAUCCUCGGCCUCCGCCUCCUCGGCAGCCUCGGCCUCCGCAGCGCUCGCGGCCCCGGGCAAGCACCUGGCGGAGAAGAAGGUGAAGCGCGUCUACCUGUUCGGCGGCCUGGGCACGUCGUCGUCCAACAGAGGAUUGAGCAUCA
B5: ENSG00000101945:stop:overlap|stop_codon|ENSG00000101945|stop_codon|NA|stop_codon (ssRNA)
RNA: GGGAGUUCUACAGUCCGACGAUCAGAAGCGGGUCCGUAUUGAAUGCAAGUGUGGGACUGAGUCCUGCCGCAAAUACCUCUUCUAGCCCUUAGAAGUCUGAGGCCAGACUGACUGAGGGGGCCUGAAGCUACAUGCACCUCCCCCAACAGAGGAUUGAGCAUCA
B6: chr12:24812577:24812678:-|3pUTR|ENSG00000060982|msi1|FALSE|unique (ssRNA)
RNA: GGGAGUUCUACAGUCCGACGAUCAUCCAAAGGAGCUUUUUCCUUAUUCUGUCAAGCAUUGAGAUCUUCUUCAGCUUUCAAUGUAGUUGCUAAAUACAAAUAAUGCUACUAGGUAGUGACUAAAUAUAGCAAACACUUCAUCAGCAACAGAGGAUUGAGCAUCA
B7: chr10:22535117:22535218:-|3pUTR|ENSG00000150867|unk|FALSE|unique (ssRNA)
RNA: GGGAGUUCUACAGUCCGACGAUCAAGGUACACAUACAUUAUUUGAGUAACUGUUUCCUUGGGGGCCAAUCUGUGUAUGCUUUUAGAAGUUUACAGAAUGCUUUUAUUUUUGUCUAUAACAAACAGUCUGUCAUUUAUUUCUGUCAACAGAGGAUUGAGCAUCA
B8: chr9:76611375:76614569:-|three_prime_utr|ENSG00000106772|control|control|control (ssRNA)
RNA: GGGAGUUCUACAGUCCGACGAUCAUGUUACCUUUUUCCACUUUGCACUACCUGGUGCCAUUCUAAAUUUCUAAGGGGAAAAAUAGAAAGUUUGUUUACUCUUAAGAUAUUUUAUGAAAUUGUGUGUACUUUCCUAUUUUGCCACAACAGAGGAUUGAGCAUCA
B9: chr12:131960804:131960905:+|CDS|ENSG00000183495|unk|total|mutant (ssRNA)
RNA: GGGAGUUCUACAGUCCGACGAUCCCCUCAGCAAGCCCGUCGGCACCCCAGUCUCCCAGUUAUCAAAUACAGCAGCUGAUGAACCGGAGCCCUGCAACCGGGCAGAACGUGAACAUCACCCUGCAGAGCGUGGGCCCUGUCGUCCAACAGAGGAUUGAGCAUCA
B10: chr1:154944474:154944574:-|3pUTR|ENSG00000163346|msi1_unk|FALSE|overlapping (ssRNA)
RNA: GGGAGUUCUACAGUCCGACGAUCUCGAGGCCCAGCACGAGGACUUACCCUGGGGUUUUGUUAGGUUUGGAAGCAGCUGUCCCUAGGGGGUGAAGUCCCCCCCCUUUUUUUUUUUACCCCUGCUUCUCCCACGGCUUCACCUCCCAACAGAGGAUUGAGCAUCA
B11: chr7:32869766:32869881:-|CDS|ENSG00000170852|unk|FALSE|bound_elsewhere (ssRNA)
RNA: GGGAGUUCUACAGUCCGACGAUCAUGUACUGUUAUUUUCCAAGGUCUGACUCAUGGGUAGAAAUGGCCAUGAGACAGACUAGUAGGUCCUUUGCUUCAGCUGCAGCUUUUGGUGAUAAAAUUUUCUAUAUUGGAGGGUUGCAUCAACAGAGGAUUGAGCAUCA
B12: chr2:42682433:42682535:+|CDS|ENSG00000057935|unk|FALSE|unique (ssRNA)
RNA: GGGAGUUCUACAGUCCGACGAUCUCACGCUAUGGAUACAUUGUAUAGACACAGCUAUGAUUUGAGCAGUGCCAUUAGUGUCUUAGUACCACUCGGAGGACCUGUUUUAUGCAGAGAUGAAAUGGAGGAAUGGUCAGCCUCUGACAACAGAGGAUUGAGCAUCA
B13: chr1:64832709:64832810:+|3pUTR|ENSG00000162437|msi1|total|mutant (ssRNA)
RNA: GGGAGUUCUACAGUCCGACGAUCACAGCCCGAAAGUUUAAGGUAAUUUCUAAGUAUACUACCUAUAAGUAACUGAUAAGAAUCCGGCAUCAUUCAGUGAUACCGCAGAUGACUAAUGGGUUUUUCAGGCCCUGCACUUCUCUUCAACAGAGGAUUGAGCAUCA
B14: chr7:16784014:16784129:+|3pUTR|ENSG00000106537|msi1_unk|total|mutant (ssRNA)
RNA: GGGAGUUCUACAGUCCGACGAUCGAUAAUUUACUUGCCGUCUUUUAUGAUUACACCAAUGUAUUCCCGAAACCGUUAUGUCUCCGGAAAUUGUGGUUUAAUUUUUGACUUUUACAGGUAAGUGCAAAGGAGAAGUGGUUUCAUCAACAGAGGAUUGAGCAUCA
B15: chr8:79641408:79641533:+|CDS|ENSG00000104435|unk|total|mutant (ssRNA)
RNA: GGGAGUUCUACAGUCCGACGAUCCCAGGCUUUUGAGCUGAUCUUGAAGCCACCAUCUCCUAUCUCAGAAGCCCCACGAACUUCCGCUUCUCCAAAGAAGAAAGACCUGUCCCUGGAGGAGAUCCAGAAGAAACUGGAGGCUGCCAACAGAGGAUUGAGCAUCA
B16: ENSG00000107863:be:win_6101|3pUTR|ENSG00000107863|bound_else_gene|NA|bound_elsewhere_windowed (ssRNA)
RNA: GGGAGUUCUACAGUCCGACGAUCGCAAGGUAUUUGUUGCAACUUACUACAUAGCAUAUACCCAAAAUCACUGAAGAAAAUCGCUGGCAUCAGUGUGCAGCAAAUUUGUUCUUUUGGUUUCAUCACUAACAAAAGUGCCUCAUCCAACAGAGGAUUGAGCAUCA
B17: chr14:102081487:102081564:-|3pUTR|ENSG00000080824|msi1_unk|FALSE|overlapping (ssRNA)
RNA: GGGAGUUCUACAGUCCGACGAUCGAAGAUAAGAUUUCUGUCUACUAAGUGAUGCUGUGAUACCUUAGGCACUAAAGCAGAGCUAGUAAUGCUUUUUGAGUUUCAUGUUGGUUUAUUUUCACAGAUUGGGGUAACGUGCACUGUCAACAGAGGAUUGAGCAUCA
B18: chr14:54957033:54957204:-|CDS|ENSG00000198554|control|control|control (ssRNA)
RNA: GGGAGUUCUACAGUCCGACGAUCGCACGUUCAACUAAUAUUUUAGACAAUAUGGGCAAAUCAUCCAAGAAAUCCACUGCACUUAGUCGAACUACAAAUAAUGAAAAGUCUCCCAUUAUAAAGCCUCUGAUUCCAAAGCCGAAGCAACAGAGGAUUGAGCAUCA
B19: chrX:55006554:55006655:+|CDS|ENSG00000169188|unk|FALSE|unique (ssRNA)
RNA: GGGAGUUCUACAGUCCGACGAUCAGGGCGCAAGUGGAUGGACAGCUUGCUCAGUAACUUGGGGUGCCAGUCUGCCUCUCAUGUAGGGCCCUUCAUCGAUAGCUACCGCUGCUUCCAACCAAAGCAGGAGGGGGCCUUCACCUGCAACAGAGGAUUGAGCAUCA
B20: chrX:112630647:112631419:-|three_prime_utr|ENSG00000182508|control|control|control (ssRNA)
RNA: GGGAGUUCUACAGUCCGACGAUCAGAAGAUUGGAGAGGGUGGGAAAGGGGAGGAGGGAGCCCUGAAAAGAGGUACUAAGGAUUAGGCCAUUUGUCAUCUGACUGUCAUUAGCAUAGCCUAGUGUUUGCAUGCUUUUUAAACUACAACAGAGGAUUGAGCAUCA
B21: chr1:173887777:173887878:+|3pUTR|ENSG00000185278|unk|FALSE|unique (ssRNA)
RNA: GGGAGUUCUACAGUCCGACGAUCAAAGAGAUUUGGCAGAGGGACAGGUUGUACCUGCACUGGUGAACCAUCUGUGAGAAUGUUAGUCAUGUGCUCCUUUCCUGAGAUUGCUUUGUGGUAUGUGAAAAGGUGGGUAGAAAAGAACAACAGAGGAUUGAGCAUCA
B22: chr1:93180074:93180188:-|CDS|ENSG00000117500|unk|FALSE|bound_elsewhere (ssRNA)
RNA: GGGAGUUCUACAGUCCGACGAUCCUGGCCGCUCUGCCUCCGGUGCUGCUGCCUGGGGCGGCCGGCUUCACACCUUCCCUCGAUAGCGACUUCACCUUUACCCUUCCCGCCGGCCAGAAGGAGUGCUUCUACCAGCCCAUGCCCCAACAGAGGAUUGAGCAUCA

Target: T1, UNK ZnF1-6 (called full-length)
Assay: nsRBNS (natural sequence RNA bind-n-seq); RBNS binding buffer (assumed for nsRBNS): 25 mM Tris pH 7.5, 150 mM KCl, 3 mM MgCl2, 0.01% Triton X-100, 500 ug/ml BSA, 20 U/ml SUPERase-In, 4 C; UNK is unkempt and MSI1 is Musashi-1; names of the RNAs are library labels; protein concentration not given here; high values mean tight binding

Row | Binder | binding signal [enrichment R]
1 | B1 | 0.311
2 | B2 | 0.528
3 | B3 | 0.473
4 | B4 | 0.655
5 | B5 | 0.806
6 | B6 | 0.559
7 | B7 | 0.472
8 | B8 | 0.818
9 | B9 | 1.09
10 | B10 | 1.37
11 | B11 | 0.714
12 | B12 | 0.747
13 | B13 | 0.244
14 | B14 | 0.435
15 | B15 | 0.67
16 | B16 | 0.567
17 | B17 | 0.375
18 | B18 | 1.02
19 | B19 | 0.87
20 | B20 | 1.14
21 | B21 | 0.823
22 | B22 | 1.1
